Experimental findings from PubChem BioAssay (NCI) are described below.

This is part of a sample that, as a whole, favours compounds with a hit. Of some 83,000 tested, about 20% had one in any assay.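 A percent growth of 40 corresponds to 60% growth inhibition; 0 means no net growth; -100 means all cells died. Active threshold: below 10.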 Values without a mark were called inactive. Active and inactive are the calls of the source.

Some test systems named below: NCI-H23 lung; NCI-H226 lung; NCI-H322M lung; HOP-62 NSCLC; NCI-H460 lung; HOP-92 NSCLC; NCI-H522 lung; A549/ATCC NSCLC; 786-0 renal; COLO 205 colon.
What all share (test): NCI-60 one-dose screen, 48 h (100 = growth as untreated, 0 = no growth, -100 = all killed)
Common to all, as to conditions: 10 µM unless noted

Regarding `CCc1ccc(C(=O)/C=C/C23c4ccccc4C(c4ccccc42)C2C(=O)NC(=O)C23)cc1` (stereo unspecified), the growth in the assay on NCI-H23 lung is 15.9%; with NCI-H226 lung, 42.3%; in the assay with NCI-H322M lung it was 15.8%; in the assay with HOP-62 NSCLC it was -3.98% (active); in the assay on NCI-H460 lung it was 5.14% (active); in the assay on HOP-92 NSCLC it was -17% (active). In addition, the figures for the growth with NCI-H522 lung, in the assay with A549/ATCC NSCLC and in the assay with 786-0 renal were -12.6% (active), 21.5% and -12.8% (active), respectively.

Consider `N#Cc1cnc(NCCc2ccncc2)nc1-n1cnc2ccccc21`, for which the growth was 76% with NCI-H23 lung; 68.7% in the assay with NCI-H226 lung; 35% with NCI-H322M lung; 77.3% in the assay on HOP-62 NSCLC; 39.5% with NCI-H460 lung; 95.7% with HOP-92 NSCLC. Further, the growth in the assay with NCI-H522 lung is 55.8%; with A549/ATCC NSCLC, 53.5%; with 786-0 renal it was 40.3%.

Consider `O=C(CI)NC1Oc2ccccc2-c2oc(=O)c(-c3ccccc3)cc21` (stereo unspecified), for which the growth is -55.7% (active) in the assay on NCI-H23 lung; -43.3% (active) in the assay with NCI-H226 lung; 105% with NCI-H322M lung; -3.99% (active) with HOP-62 NSCLC; 0.996% (active) in the assay with NCI-H460 lung; -72.4% (active) in the assay with HOP-92 NSCLC. In addition, the growth is -75.6% (active) in the assay with NCI-H522 lung, 94.7% with A549/ATCC NSCLC, -79.3% (active) in the assay with 786-0 renal and -53.5% (active) in the assay on COLO 205 colon.

Turning to `CCCCNC(=O)Oc1ccc(/C(=C(/CC)Cc2ccccc2)c2ccc(OCCN3CCCCCC3)cc2)cc1`, the growth in the assay on NCI-H23 lung is 57.4%; in the assay with NCI-H226 lung it was 83.4%; in the assay on NCI-H322M lung, 85.4%; in the assay with HOP-62 NSCLC, 74.8%; in the assay on NCI-H460 lung, -59.8% (active); in the assay on HOP-92 NSCLC, 36%. For the same molecule, the growth was 30.4% in the assay on NCI-H522 lung, 39.5% in the assay on A549/ATCC NSCLC, 36.6% in the assay on 786-0 renal and -75% (active) in the assay on COLO 205 colon.

Consider `CN(C)c1ccc(Nc2cc(-c3cccc(OC(F)(F)F)c3)nc3ccc(N4CCCC4)cc23)cc1`, for which the growth in the assay on NCI-H23 lung is 27.2%; in the assay on NCI-H226 lung, 103%; in the assay with NCI-H322M lung, 46.3%; in the assay on HOP-62 NSCLC, 61.3%; in the assay with NCI-H460 lung, -70.9% (active); with HOP-92 NSCLC, 85.3%. The growth is 87.7% in the assay on NCI-H522 lung, -32.8% (active) in the assay with A549/ATCC NSCLC and 2.11% (active) in the assay with 786-0 renal.

`O=c1oc2ccc([N+](=O)[O-])cc2cc1Br`: the growth is 107% with NCI-H23 lung; 98.4% in the assay on NCI-H226 lung; 108% with NCI-H322M lung; 104% in the assay with HOP-62 NSCLC; 107% with NCI-H460 lung; 83.7% in the assay on HOP-92 NSCLC. In addition, the growth with NCI-H522 lung is 97.9%; with A549/ATCC NSCLC, 108%; with 786-0 renal it was 112%.

With `Cc1ccc(Sc2nnc(/N=C3\C(=O)Nc4ccccc43)s2)cc1`, the growth with NCI-H23 lung is 107%; in the assay on NCI-H226 lung, 106%; in the assay on NCI-H322M lung it was 97.1%; with HOP-62 NSCLC it was 96.5%; with NCI-H460 lung it was 104%; in the assay on HOP-92 NSCLC it was 96.4%. Moreover, the growth with NCI-H522 lung is 94.6%; in the assay on A549/ATCC NSCLC, 92.1%; with 786-0 renal it was 99.5%.

Turning to `O=C1COCCN1c1ccc(Nc2nc(Cl)nc(OCc3cn(Cc4ccccc4)nn3)n2)cc1`, the growth in the assay on NCI-H23 lung was 87.2%; in the assay with NCI-H226 lung it was 95.1%; in the assay with NCI-H322M lung it was 98.2%; in the assay with HOP-62 NSCLC it was 87.5%; in the assay with NCI-H460 lung it was 107%; in the assay with HOP-92 NSCLC, 82.5%. The growth in the assay on NCI-H522 lung is 76.5%; with A549/ATCC NSCLC it was 95.7%; in the assay on 786-0 renal, 101%.

For `C[C@]12CC[C@@H]3c4ccc(O)c([N+](=O)[O-])c4CC[C@H]3[C@@H]1CCC2=O`, the growth in the assay on NCI-H23 lung is 95.7%; in the assay on NCI-H226 lung it was 95.7%; in the assay on NCI-H322M lung, 99%; in the assay with HOP-62 NSCLC it was 104%; in the assay on NCI-H460 lung, 112%; with HOP-92 NSCLC, 86.6%. In addition, the results for the growth in the assay on NCI-H522 lung, with A549/ATCC NSCLC and in the assay with 786-0 renal were 85.8%, 102% and 90.1%, respectively.

As for `COC(=O)c1c2c(c(C)[n+]([O-])c1C)C(=O)C=C(NCc1ccc(Br)cc1)C2=O`, the growth in the assay on NCI-H23 lung is -44.8% (active); in the assay with NCI-H226 lung, -42.9% (active); with NCI-H322M lung, -14.9% (active); with HOP-62 NSCLC it was -77.2% (active); with NCI-H460 lung, -53.8% (active); in the assay with HOP-92 NSCLC, -53.8% (active). The growth with NCI-H522 lung was -44.8% (active); in the assay with A549/ATCC NSCLC it was -28.2% (active); in the assay on 786-0 renal, -8.26% (active).

For `Clc1ccc2c(c1)N(c1ncnc3ccc(-c4cnc5[nH]ncc5c4)cc13)CC2`, the growth in the assay on NCI-H23 lung was 52.5%; with NCI-H226 lung, 24.4%; in the assay with NCI-H322M lung, 11.8%; with HOP-62 NSCLC, 24.4%; in the assay on NCI-H460 lung, 20.1%; in the assay on HOP-92 NSCLC it was -1.84% (active). Also, the results for the growth with NCI-H522 lung, in the assay with A549/ATCC NSCLC and with 786-0 renal were 40.2%, 6.23% (active) and 18.1%, respectively.

Regarding `CN1CCN(c2ccc(NC(=O)c3cncnc3Nc3ccc(OCc4ccccn4)c(Cl)c3)cc2)CC1`, the growth with NCI-H23 lung is 70.1%; in the assay on NCI-H226 lung it was 70.2%; in the assay with NCI-H322M lung, 62.2%; in the assay on HOP-62 NSCLC it was 3.8% (active); with NCI-H460 lung, 27.8%; in the assay on HOP-92 NSCLC, 45.7%. In addition, the growth in the assay on NCI-H522 lung was 55.4%; with A549/ATCC NSCLC, 25.9%; in the assay on 786-0 renal, -82.4% (active); in the assay on COLO 205 colon, -3.55% (active).

For `Cn1cccc1C(=O)C1C(c2cccc([N+](=O)[O-])c2)C2C3CCCCC3CN2C12C(=O)Nc1ccc(Cl)cc12` (stereo unspecified), the growth with NCI-H23 lung was 49.3%; with NCI-H226 lung, 41.5%; in the assay with NCI-H322M lung, 75.6%; in the assay on HOP-62 NSCLC, 62.3%; in the assay with NCI-H460 lung, 37.3%; with HOP-92 NSCLC, 35%. For the same molecule, the growth in the assay on NCI-H522 lung is 52.3%; in the assay on A549/ATCC NSCLC it was 29.1%; in the assay on 786-0 renal, 66.4%; in the assay with COLO 205 colon, 20.6%.

As for `O=C(Nc1ccc(-c2nc(N3CCOCC3)c3cccn3n2)cc1)Nc1cccnc1`, the growth was 17.2% in the assay with NCI-H23 lung; -5.75% (active) in the assay with NCI-H226 lung; 0.902% (active) in the assay on NCI-H322M lung; -3.37% (active) in the assay on HOP-62 NSCLC; 7.47% (active) in the assay with NCI-H460 lung; -22.5% (active) in the assay on HOP-92 NSCLC. In addition, the growth in the assay on NCI-H522 lung is 4.32% (active); in the assay on A549/ATCC NSCLC it was 0.989% (active); with 786-0 renal, -12.7% (active); in the assay on COLO 205 colon, 6.07% (active).
